# Measured values: PubChem BioAssay (Tox21)
# A number with no mark means an inactive call. Results filed as inconclusive are left out. Where a call stands in place of a potency, no number is given. Activity calls are given as the source filed them. Unless noted, calls follow the shape of the dose curve; as a rule, active = well fitted curve in the direction sought with a large enough effect in the repeat runs; inconclusive = weak or mixed curves; inactive = no such curve, though single readings can be large; an effect the other way counts as inactive or inconclusive.
# Experiments:
# [1] = qHTS assay for small molecules that induce genotoxicity in human embryonic kidney cells expressing luciferase-tagged ATAD5 (AID 651632); also: nearly all actives have a fitted effect of over 15% in size
# Procedure, shortened: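 DMSO vehicle served as the control. HEK293T reporter cells, 16 hr at 37C, then 30 min Amplite at room temperature; ATAD5 induction is measured as luciferase activity.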
# [2] = qHTS assay for small molecules that induce genotoxicity in human embryonic kidney cells expressing luciferase-tagged ATAD5 - cell viability (AID 651634; calls by dose curve; also: nearly all actives have a fitted effect of over 25% in size)
# Procedure, shortened: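 Here HEK293T cells with the ATAD5 luciferase reporter are incubated with test compounds for 15.5 hr, and cytotoxicity is then gauged by measuring protease activity in live cells using fluorescence.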
# [3] = qHTS assay for small molecule disruptors of the mitochondrial membrane potential - cell viability (AID 720634; calls by dose curve;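 also: human HepG2 liver cancer cells; series mostly up to about 83 µM; nearly all actives have a fitted effect of over 20% in size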)
# Procedure, shortened: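 Viability of HepG2 cells is scored from ATP content by luminescence; cells are exposed to compound for 1 hr at 37 C and 5% CO2, then dosed with m-MPI dye before the CellTiter-Glo reagent.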
# [4] = qHTS assay for small molecule disruptors of the mitochondrial membrane potential (AID 720635); also: potency is read from the fitted curve at half-maximal effect
# Procedure, shortened: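 Mitochondrial membrane potential tracked with Mito-MPS dye, red aggregates (ex 540/em 590 nm) against green monomers (ex 490/em 535 nm). Compound treatment 1 hr at 37C, dye 30 min in HepG2.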
# [5] = qHTS assay to test for compound auto fluorescence at 590 nm (red) in HepG2 cells (AID 720674)
# Procedure, shortened: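 We screened compounds on adherent HepG2 cells, incubating them for an hour at 37 C in 5% CO2 before reading emission at 590 nm under 540 nm excitation; values reflect equivalence to Rose Bengal sodium fluorescence.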
# [6] = qHTS assay to test for compound auto fluorescence at 535 nm (green) in HepG2 cells (AID 720675)
# [7] = qHTS assay to test for compound auto fluorescence at 460 nm (blue) in HEK293 cells (AID 720678)
# Procedure, shortened: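 HEK293, 2,000 cells/well, 10% dialyzed FBS; attach 4-5 hr 37C; pin compound or DMSO; o/n 37C/5% CO2; fluorescence 405/460 nm; triamterene-equivalent units.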
# [8] = qHTS assay to test for compound auto fluorescence at 590 nm (red) in HEK293 cells (AID 720679)
# Procedure, shortened: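 Intensity at 540nm excitation and 590nm emission is reported as Rose Bengal sodium-equivalent autofluorescence. Measurements followed overnight exposure (37C, 5% CO2) of HEK293 cells, 2,000 per well, to 23 nL compound.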
# [9] = qHTS assay to test for compound auto fluorescence at 535 nm (green) in HEK293 cells (AID 720680)
# [10] = qHTS assay to test for compound auto fluorescence at 460 nm (blue) in HEK293 cell free culture (AID 720681)
# Procedure, shortened: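 Blue fluorescence (Ex 405/Em 460 nm, triamterene-equivalent) was read immediately after pin transfer of compound or DMSO into medium (DMEM, 10% FBS) without cells.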
# [11] = qHTS assay to test for compound auto fluorescence at 535 nm (green) in HEK293 cell free culture (AID 720682)
# Procedure, shortened: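 Compounds were pin-transferred into cell-free DMEM with 10% FBS, and green fluorescence was read at excitation 485 nm and emission 535 nm. Intensities were expressed as fluorescein-equivalent values.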
# [12] = qHTS assay to test for compound auto fluorescence at 590 nm (red) in HepG2 cell free culture (AID 720684)
# Procedure, shortened: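 Cell-free; medium MEM + 10% FBS; compound or DMSO added by pintool; read Ex 540/Em 590 nm; Rose Bengal sodium as red reference fluorophore.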
# [13] = qHTS assay to test for compound auto fluorescence at 460 nm (blue) in HepG2 cell free culture (AID 720685)
# Procedure, shortened: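 Cell-free plates of MEM plus 10% FBS received 23 nL compound or DMSO vehicle; blue-channel (405/460 nm) intensity scored against triamterene as reference fluorophore.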
# [14] = qHTS assay to test for compound auto fluorescence at 535 nm (green) in HepG2 cell free culture (AID 720686)
# [15] = qHTS assay to test for compound auto fluorescence at 460 nm (blue) in HepG2 cells (AID 720687)
# Procedure, shortened: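 Blue-channel autofluorescence (Ex/Em 405/460 nm, triamterene-equivalent) was measured after 1 hr compound exposure at 37 C, 5% CO2. Cells were HepG2, plated overnight at 37 C in MEM plus 10% FBS.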
# [16] = target: Glucocorticoid receptor (Homo sapiens) (UniProt P04150); assay: qHTS assay to identify small molecule agonists of the glucocorticoid receptor (GR) signaling pathway (AID 720691; active = well fitted activation curve with a large enough effect in the signal ratio in the repeat runs, not every such curve was filed as active; the % refers to the signal ratio)
# Glucocorticoid receptor (Homo sapiens), sequence (P04150 whole entry, looked up): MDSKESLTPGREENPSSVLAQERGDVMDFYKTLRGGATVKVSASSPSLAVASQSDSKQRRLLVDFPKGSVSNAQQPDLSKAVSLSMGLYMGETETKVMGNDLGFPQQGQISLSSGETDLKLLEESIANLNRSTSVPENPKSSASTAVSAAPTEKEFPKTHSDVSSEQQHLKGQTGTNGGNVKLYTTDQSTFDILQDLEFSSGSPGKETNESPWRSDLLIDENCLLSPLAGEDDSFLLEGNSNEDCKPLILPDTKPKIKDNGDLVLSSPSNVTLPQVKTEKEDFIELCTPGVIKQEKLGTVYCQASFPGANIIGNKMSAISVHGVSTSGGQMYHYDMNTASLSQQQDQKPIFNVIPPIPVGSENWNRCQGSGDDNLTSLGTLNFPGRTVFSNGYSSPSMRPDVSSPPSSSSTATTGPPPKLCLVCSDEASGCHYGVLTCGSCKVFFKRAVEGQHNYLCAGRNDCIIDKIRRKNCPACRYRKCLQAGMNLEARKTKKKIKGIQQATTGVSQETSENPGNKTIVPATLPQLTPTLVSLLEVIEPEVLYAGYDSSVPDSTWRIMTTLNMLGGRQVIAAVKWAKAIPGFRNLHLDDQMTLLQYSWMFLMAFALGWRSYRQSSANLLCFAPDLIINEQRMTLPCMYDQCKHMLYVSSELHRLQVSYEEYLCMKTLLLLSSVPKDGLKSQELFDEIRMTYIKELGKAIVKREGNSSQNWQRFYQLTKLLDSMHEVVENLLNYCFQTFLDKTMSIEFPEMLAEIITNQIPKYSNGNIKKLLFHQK
# Procedure, shortened: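 Compounds in DMSO, alongside positive controls, were added to GR-bla HeLa reporter cells and incubated 18 h at 37 C; GRE-driven beta-lactamase was detected by fluorescence after 2 h with FRET substrate at room temperature.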
# [17] = target: Glucocorticoid receptor (Homo sapiens) (UniProt P04150); assay: qHTS assay to identify small molecule antagonists of the glucocorticoid receptor (GR) signaling pathway (AID 720692; active = well fitted inhibition curve with a large enough effect in the signal ratio in the repeat runs, not every such curve was filed as active; the % refers to the signal ratio)
# Procedure, shortened: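 In a 1536-well cell format, compounds were added 4 h after seeding GR-bla HeLa cells, together with dexamethasone at 5 nM final; reporter activity was measured by FRET-substrate fluorescence following 18 h at 37 C.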
# [18] = qHTS assay for small molecule agonists of the p53 signaling pathway - cell viability (AID 651633; calls by dose curve;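 also: p53RE-bla HCT reporter cells with a stable beta-lactamase p53 reporter; series mostly up to about 83 µM; nearly all actives have a fitted effect of over 30% in size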)
# Procedure, shortened: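 Viability counter-read: CellTiter-Glo luminescence (30 min, room temperature) in the same p53RE-bla plates. These plates had been exposed to compounds for 16 h at 37 C.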
# [19] = qHTS assay to test for compound auto fluorescence at 590 nm (red) in HEK293 cell free culture (AID 720683)
# Procedure, shortened: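 Red-channel autofluorescence of compounds in culture medium (DMEM, 10% FBS), no cells, measured at 540/590 nm. Rose Bengal sodium is the reference fluorophore for equivalence.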
smiles,measurement,setting,value
CCCc1nc(C)c2c(=O)[nH]c(-c3cc(S(=O)(=O)N4CCN(CC)CC4)ccc3OCC)nn12,Potency,[1],inactive
same,Potency,[2],inactive
same,Potency,[3],inactive
same,Potency,[4],inactive
same,outcome,[5],inactive
same,outcome,[6],inactive
same,Potency,[7],inactive
same,outcome,[8],inactive
same,outcome,[9],inactive
same,Potency,[10],inactive
same,outcome,[11],inactive
same,outcome,[12],inactive
same,outcome,[13],inactive
same,outcome,[14],inactive
same,outcome,[15],inactive
same,Potency,[16],inactive
same,Potency,[17],inactive
CC(=O)CC/C=C(\C)CC/C=C(\C)CC/C=C(\C)CCC=C(C)C,Potency,[18],inactive
same,Potency,[2],inactive
same,Potency,[3],inactive
same,Potency,[4],inactive
same,outcome,[5],inactive
same,outcome,[6],inactive
same,Potency,[7],inactive
same,outcome,[8],inactive
same,outcome,[9],inactive
same,Potency,[10],inactive
same,outcome,[11],inactive
same,outcome,[19],inactive
same,outcome,[12],inactive
same,outcome,[14],inactive
same,outcome,[15],inactive
CCC[Si](OC)(OC)OC,Potency,[18],inactive
same,Potency,[2],inactive
same,outcome,[5],inactive
same,outcome,[6],inactive
same,Potency,[7],inactive
same,outcome,[8],inactive
same,outcome,[9],inactive
same,Potency,[10],inactive
same,outcome,[11],inactive
same,outcome,[19],inactive
same,outcome,[12],inactive
same,outcome,[13],inactive
same,outcome,[14],inactive
same,outcome,[15],inactive
same,Potency,[16],inactive
same,Potency,[17],inactive
NC(=O)c1cc[n+](CC2=C(C(=O)[O-])N3C(=O)[C@@H](NC(=O)Cc4cccs4)[C@H]3SC2)cc1,Potency,[1],inactive
same,Potency,[2],inactive
same,Potency,[3],inactive
same,Potency,[4],inactive
same,"fluorescence, relative to Rose Bengal",[5],-0.33% [at 18.6 µM]
same,"fluorescence, % of fluorescein control",[6],-0.0242% [at 18.6 µM]
same,"fluorescence, % of triamterene",[7],0.803% [at 18.6 µM]
same,"fluorescence, % of fluorescent control",[8],0.0624% [at 18.6 µM]
same,"fluorescence, % of fluorescein",[9],0.0094% [at 18.6 µM]
same,"fluorescence, % of fluorescent control",[10],0.628% [at 18.6 µM]
same,activity change,[11],0.0615% [at 18.6 µM]
same,"fluorescence, % of fluorescent control",[19],0.0033% [at 18.6 µM]
same,"fluorescence, % of Rose Bengal",[12],0.512% [at 18.6 µM]
same,"fluorescence, % of fluorescent control",[13],0.491% [at 18.6 µM]
same,"fluorescence, % of fluorescein control",[14],-0.0061% [at 18.6 µM]
same,"fluorescence, % of fluorescent control",[15],0.406% [at 18.6 µM]
CC(=O)Oc1cccc2c1C(=O)c1c(OC(C)=O)cc(C(=O)O)cc1C2=O,Potency,[1],inactive
same,Potency,[2],inactive
same,Potency,[3],inactive
same,Potency,[4],13.3 µM (active)
same,outcome,[5],inactive
same,outcome,[6],inactive
same,Potency,[7],inactive
same,outcome,[8],inactive
same,outcome,[9],inactive
same,Potency,[10],inactive
same,outcome,[11],inactive
same,outcome,[19],inactive
same,outcome,[12],inactive
same,outcome,[13],inactive
same,outcome,[14],inactive
same,outcome,[15],inactive
same,Potency,[17],inactive
